Shown are actives, neighbours in structure and some others; about 21% of the full set was active somewhere.
DRD3 antagonist: qHTS of D3 Dopamine Receptor Antagonist: qHTS. max response, negative = inhibition, %. 360,000 compounds, 2.5% hits. D3R cells, DiscoveRx beta-arrestin luminescence, antagonist mode; hits give low values. D(3) dopamine receptor (Homo sapiens), P35462; in the data active = max response below about -50%; inconclusive = no clear call, values can overlap the other calls; note: % is set by controls: 0 for no effect and ±100 for the full control effect
Target sequence (P35462 whole entry, looked up): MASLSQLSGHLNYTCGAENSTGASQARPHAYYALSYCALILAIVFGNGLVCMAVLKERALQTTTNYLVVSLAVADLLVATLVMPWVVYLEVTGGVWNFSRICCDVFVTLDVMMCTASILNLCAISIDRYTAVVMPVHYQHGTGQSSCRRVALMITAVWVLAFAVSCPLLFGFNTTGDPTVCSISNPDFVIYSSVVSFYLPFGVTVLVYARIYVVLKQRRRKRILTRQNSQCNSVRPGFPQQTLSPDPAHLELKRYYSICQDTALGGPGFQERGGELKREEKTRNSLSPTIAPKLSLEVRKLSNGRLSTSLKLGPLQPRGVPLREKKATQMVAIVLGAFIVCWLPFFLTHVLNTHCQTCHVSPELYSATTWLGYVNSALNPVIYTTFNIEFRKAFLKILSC
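Cells expressing the human receptor were seeded at 1500 cells/well, incubated overnight at 37 degrees C in 5% CO2, then exposed to library compounds with dopamine controls for 90 minutes at 37 degrees C before luminescent detection.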
DRD3 agonist: qHTS of D3 Dopamine Receptor Agonist: qHTS | D(3) dopamine receptor (Homo sapiens), P35462 | D3R DiscoveRx beta-arrestin cells, luminescence, 90 min | max activation, % | 410,000 compounds, 0.58% hits | AID 652048, 2013; in the data active = max activation above about 30%; note: 0% is about no effect
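Cells at 1500/well, incubated overnight, then treated with pinned compounds (dopamine as control) for 90 min at 37 degrees C. DiscoveRx reagent added for 30 - 60 minutes at room temperature; luminescence read.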
DT40 TDP1 no CPT: qHTS for Inhibitors of human tyrosyl-DNA phosphodiesterase 1 (TDP1): qHTS in cells in absence of CPT. DT40 Tdp1-/- hTDP1 cells, no CPT, ATP luminescence, 48 h. AID 686978, 2013. 420,000 compounds, 15% hits. Potency, µM (titrated, usually from 46.2 µM), for the others: top-dose activity change, negative = growth inhibition, most hits filed as inhibitors; note: potency is the fitted concentration of half-maximal effect; % is set by controls: 0 for no effect and ±100 for the full control effect; nearly all actives have a fitted effect of over 55% in size
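Growth of hTDP1-complemented DT40 Tdp1-knockout cells is measured by ATP luminescence after at least 48 hr compound exposure at 37 °C, with DMSO substituting for the 20 nM CPT used in the parallel screen.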
ClpP mod: qHTS Assay for Activators of ClpP. ATP-dependent Clp protease proteolytic subunit (Bacillus subtilis (strain 168)), P80244. purified B. subtilis ClpP, FRET peptide cleavage, 20 min. Potency, µM (doses to about 57.5 µM), inactives show at the top dose activity change, negative = active. 340,000 compounds, 1.9% hits; active = well fitted falling curve with a large enough effect; inconclusive = small, poorly fitted or top-dose-only effect; inactive = no such curve, though single readings can be large or run the other way; note: potency is the fitted concentration of half-maximal effect; the source files actives as falling curves though it sought activators and does not explain the sign; nearly all actives have a fitted effect of over 65% in size
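ClpP 10 microg/mL final, pH 8 Tris/KCl buffer with BSA, glycerol, Tween-20; compound pinned in; FRET-FV substrate; RT 20 min; Ex320/Em430; ΔFRET vs ADEP 5.8 microM, DMSO, no enzyme.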
IL-1B inflam inh: qHTS for Inhibitors of Inflammasome Signaling: IL-1-beta AlphaLISA Primary Screen; THP-1 LPS/ATP IL-1B secretion, AlphaLISA, 16 h; hits give low values; activity change, % at 57.5 µM; 360,000 compounds, 4.7% hits; in the data active = activity change below about -50%; inconclusive = mostly about -30% to -49%; note: % is set by controls: 0 for no effect and ±100 for the full control effect
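THP-1 cells pretreated 1 hr with compounds (up to 57.5 uM final), then stimulated with LPS (250 ng/mL final) plus ATP (1.25 mM final); secreted IL-1B measured by AlphaLISA after 16 hr, decreased signal indicating inhibition.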
DT40 TDP1 CPT: qHTS for Inhibitors of human tyrosyl-DNA phosphodiesterase 1 (TDP1): qHTS in cells in presence of CPT. chicken DT40 Tdp1-/-;hTDP1 cells + 20 nM CPT, ATP luminescence, 48 h. Potency, µM (top dose mostly 46.2 µM), for inactives: at the top dose activity change, negative = growth inhibition, usual class: inhibitors. 420,000 compounds, 12% hits. AID 686979, 2013; note: potency is the fitted concentration of half-maximal effect; % is set by controls: 0 for no effect and ±100 for the full control effect; nearly all actives have a fitted effect of over 55% in size
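Chicken DT40 Tdp1-/- cells stably complemented with human TDP1 were seeded at 400 cells/well in medium containing 20 nM camptothecin, exposed to pin-transferred compounds, and grown at 37 °C for at least 48 hr. Viability was read as ATP luminescence.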
An asterisk follows results filed as active; ? = inconclusive; · = no result given. Unless noted, calls come from the whole dose curve; as a rule, active = well fitted inhibition curve with a large enough effect; inconclusive = small, poorly fitted or top-dose-only effect; inactive = flat fitted curve, though single readings scatter.

SMILES	DRD3 antagonist	DRD3 agonist	DT40 TDP1 no CPT	ClpP mod	IL-1B inflam inh	DT40 TDP1 CPT
CCOc1cc(/C=N\NC(=O)c2ccc(NC(=O)C(C)(C)C)cc2)ccc1OC(=O)c1ccc(C)cc1	0.0	2.0	29.1µM*	-15.1%	-5.3	?
CCN(CC)C(=O)c1sc(NC(=O)C2c3ccccc3Oc3ccccc32)c(C(=O)OC(C)C)c1C	·	-18.9	0.116µM*	-23.4%	·	?
COc1cc(OC)cc(C(=O)N[C@H](C(=O)NCCc2ccc(S(N)(=O)=O)cc2)C(C)C)c1	-16.7	-7.4	1.6%	·	4.6	-1.1%
CCN(C(=O)CN1C(=O)c2ccccc2Sc2ccc(C(=O)OC)cc21)c1cccc(C)c1	·	-3.8	23.1µM*	1.2%	·	?
O=C(C1=C[C@@H](c2ccc(C(F)(F)F)cc2)C[C@@H](OCc2ccc(CO)cc2)O1)N1CCN(Cc2ccc3c(c2)OCO3)CC1	?	-9.4	20.6µM*	-0.8%	-69.6*	20.6µM*
Cc1cccc2cc3c(N)c(C(=O)N4CCOCC4)sc3nc12	-21.0	-8.9	1.64µM*	-10.6%	-55.3*	2.06µM*
COc1ncc2ncc(=O)n(CCC#N)c2n1	·	·	-8.8%	·	·	-7.1%
COc1cccc(Cn2c(=O)c(C)nc3cnc(Nc4ccccc4)nc32)c1	·	·	?	·	·	4.8%
COCCCNC(=O)C[C@H]1C[C@H](C(=O)N(C(C)C)C(C)C)[C@@]2(C)c3[nH]c4ccc(Cl)cc4c3CCN2C1=O	?	-17.1	8.2µM*	2.5%	5.2	11.6µM*
CC(C)C[C@H]1CN([C@@H](CC(C)C)CN2CCC[C@H]2CN2C(=O)C(=O)NC[C@@H]2Cc2ccc(O)cc2)C(=O)C(=O)N1CC1CCCCC1	-16.4	-5.7	29.1µM*	2.1%	30.3	?
Cc1cc(N)c2cc(NC(=O)Nc3ccc4nc(C)cc(N)c4c3)ccc2n1	·	-7.7	?	·	·	?
COc1ccc(CNc2ncc(-c3ccccc3)n2C)cc1	-2.1	-1.9	?	-26.0%	-9.2	-26.1%
O=C(c1cc(Cl)ccc1Cl)N1CCN(Cc2ccccc2)CC1	-2.3	-9.7	?	0.2%	2.8	?
CN1CCCc2ccccc21	·	·	-13.6%	-6.2%	·	-1.5%
CCCCC(CC)CNC(=O)c1ccc(Cn2c(=O)[nH]c3cc(OC)c(OC)cc3c2=O)cc1 (configuration not stated)	·	5.2	?	-12.5%	·	?
CC(=O)N/C(=C\c1ccccc1)C(=O)OCC(=O)Nc1cc(S(=O)(=O)N(C)C)ccc1Cl	0.0	1.2	-28.8%	·	-23.7	?
COc1ccc(C(=O)N2CCOC2CNC(=O)C(=O)NCc2ccccc2)cc1 (configuration not stated)	-9.6	-3.7	?	1.0%	-17.8	8.9%
O=c1c(Cl)c(Nc2cccc(Cl)c2)cnn1-c1nc2ccccc2s1	6.0	-9.0	?	-1.9%	-29.0	-38.7%

From PubChem BioAssay
